# Screens from PubChem BioAssay.
# JMJD2A Tudor inh: inhibitors of human JMJD2A Tudor domain; Potency, µM (doses to about 114 µM), without a hit: at the highest dose activity change, negative = inhibition, usual class: inhibitors; actives 4.4% (n = 390,000); O75164; AlphaScreen JMJD2A-Tudor / H3K4me3 peptide binding; note: % is set by controls: 0 for no effect and ±100 for the full control effect; nearly all actives have a fitted effect of over 50% in size
# HP1b binding inh: HP1-beta chromodomain-methylated histone interaction inhibition | P83916 | AlphaScreen HP1-beta / biotin-H3K9me3 peptide binding | Potency, µM (top dose mostly 114 µM), for inactives: at the highest dose activity change, negative = inhibition, most hits filed as inhibitors | actives 0.56% (n = 390,000) | AID 540317; note: nearly all actives have a fitted effect of over 70% in size
# Target sequence (P83916 whole entry, looked up): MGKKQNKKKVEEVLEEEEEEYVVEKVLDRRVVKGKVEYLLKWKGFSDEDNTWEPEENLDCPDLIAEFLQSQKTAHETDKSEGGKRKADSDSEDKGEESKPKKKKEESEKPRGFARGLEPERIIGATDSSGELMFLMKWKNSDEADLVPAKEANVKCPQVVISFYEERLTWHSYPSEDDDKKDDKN
#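 HP1-beta protein (50 nM final) preincubated 30 min at room temperature with biotinylated H3(1-18)K9me3 peptide (50 nM) in PBS pH 7.4, 0.01% Tween-20, then compound added for 30 min. AlphaScreen streptavidin donor/nickel chelate acceptor beads (10 ug/mL final), 30 min dark, luminescence read.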
# BAZ2B inh: blocks human BAZ2B; Q9UIF8; AlphaScreen BAZ2B-H3K14Ac peptide displacement; Potency, µM (titrated, usually from 114 µM), for the others: at the top dose activity change, negative = inhibition, usual class: inhibitors; actives 4.4% (n = 360,000); AID 504333; note: % is set by controls: 0 for no effect and ±100 for the full control effect; nearly all actives have a fitted effect of over 60% in size
#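 AlphaScreen displacement: compounds (up to 110uM) incubated 30 min at room temperature with a preformed 50 nM BAZ2B/50 nM biotinylated H3K14Ac peptide complex in PBS pH 7.4 with Tween-20. Donor and acceptor beads at 10 ug/mL final added, 20 min light-protected before reading.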
# Sfp inh: inhibitors of Bacillus subtilis Sfp phosphopantetheinyl transferase | Biochemical Sfp PPTase activity, qHTS | Q9F4F7 | actives 3.5% (n = 310,000) | Potency, µM, for the others: largest response in the series, negative = inhibition, usual class: inhibitors | AID 1490;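 note: the enzyme is Sfp with the accession as filed and its product quenches rhodamine fluorescence; 0% = enzyme reaction without inhibitor and -100% = no enzyme wells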
#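 Compounds were incubated with enzyme (final 15 nM) for 15 min at room temperature before substrate addition started the reaction. Fluorescence at 525 nm excitation, 598 nm emission was recorded immediately and after 30 minutes.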
# G9a block: blocks human histone lysine methyltransferase G9a. Q96KQ7. G9a H3K9 monomethylation, AlphaScreen, 2 h. Potency, µM (top dose mostly 102 µM), for the others: at the highest dose activity, negative = inhibition, most hits filed as inhibitors. actives 8.8% (n = 350,000). AID 504332; note: % is set by controls: 0 for no effect and ±100 for the full control effect; nearly all actives have a fitted effect of over 75% in size
# Target sequence (Q96KQ7 913-1193 limits assumed): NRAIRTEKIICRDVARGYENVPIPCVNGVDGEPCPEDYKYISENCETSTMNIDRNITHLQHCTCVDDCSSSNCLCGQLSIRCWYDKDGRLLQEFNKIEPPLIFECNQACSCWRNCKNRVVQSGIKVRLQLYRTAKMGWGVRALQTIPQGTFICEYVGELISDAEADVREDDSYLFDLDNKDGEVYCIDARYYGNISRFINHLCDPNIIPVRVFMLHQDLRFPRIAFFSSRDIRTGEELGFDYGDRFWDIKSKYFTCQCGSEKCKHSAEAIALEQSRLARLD
#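 Step 1: enzyme (final 20 nM) with compound, 15 min RT. Step 2: substrate peptide 500 nM and SAM 20 uM, 2 h RT. Step 3: anti-H3K9me1 antibody and AlphaScreen beads, 10 min, then plate read.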
# The depositor's hits bear a star; ? = inconclusive; · = no result shown; ! = not active in a repeat; [ ] = another dose, or the depositor's remark. Compounds with a hit are over-represented: about 12% of the library has one in this group of screens. Calls come from the whole dose curve; as a rule, active = well fitted curve in the direction sought with a large enough effect; inconclusive = small, poorly fitted or top-dose-only effect, or another doubt; inactive = no such curve, though single readings can be large; an effect the other way counts as inactive or inconclusive. Potency is the fitted concentration of half-maximal effect.
SMILES,JMJD2A Tudor inh,HP1b binding inh,BAZ2B inh,Sfp inh,G9a block
O=C(O)CCCCCNc1nc2ncn(Cc3ccccc3)c2c(=O)[nH]1,-12%,15%,?,-3%,?
CCOc1ccc(Cc2onc3c2C(=O)CC(C)(C)C3)cc1OCC,2%,48%,17%,-2%,-5%
CCn1c(C)cc(C(=O)COC(=O)c2ccccc2[N+](=O)[O-])c1C,45µM*,?,·,·,·
Cc1nc(SCC(=O)N(C)Cc2ccco2)c2c(C)c(C)sc2n1,-28%[57.1 µM],24%,-26%,-12%,50µM*
O=C(O)CN1C(=O)/C(=C\c2cc(Br)ccc2OCc2ccc(Cl)cc2Cl)SC1=S,20µM*,?,25µM*,?,40%[0.501 µM]
Cc1cccc(NC(=O)CSc2nc3ccccc3o2)c1,7%,67%,15%,-9%,11%
COc1ccc(-c2nc3ccc(C)cn3c2NCc2ccc3c(c2)OCO3)cc1,?,-9%,?,?,-4%
O=C(COC(=O)c1ccccc1)Nc1ncc([N+](=O)[O-])s1,20µM*,?,·,·,·
N#Cc1c(-c2ccccc2)cc(-c2ccco2)c(C#N)c1N,·,·,-1%,35µM*,?
O=C(CCCc1ccccc1)c1ccc2c(c1)OCCO2,205%,373%,222%,-17%,159%[59 µM]
CCOCCCNCc1cccc(OC)c1,3.5µM*,-52%,?,-15%,4µM*
N#Cc1ccccc1NC(=O)CNc1ccccc1N1CCCCC1,?,2%,?,0%,-23%
Cc1ccc2nc(N3CCOCC3)c(C=O)cc2c1,4%,37%,4%,7%,64%
Cc1ccc(S(=O)(=O)N(Cc2ccccc2)c2ccccc2C(=O)NCc2ccco2)cc1,?,9%,?,-11%,50µM*
O=C(COC(=O)[C@@H]1CCCN1S(=O)(=O)c1ccccc1F)c1ccccc1,2%,49%,-7%,8%,0%
COc1ccc2c(C)nc(Nc3nc(-c4ccccc4)cc(=O)[nH]3)nc2c1,?,22%,79µM*,11%,?
COc1ccc(S(=O)(=O)N(C)CC(=O)NC2CCCC2)cc1Cl,-3%,28%,0%,5%,2%[59 µM]
O=C(CCC1CCCN(C(=O)c2cncs2)C1)NCc1ccc(F)c(F)c1 (configuration not stated),25µM*,?,-12%,-16%,-29%[12.7 µM]
CCOC(=O)c1sc2ncnc(N3CCN(c4ccc(OC)cc4)CC3)c2c1C,?,?,?,?,13µM*
COCCCN1C(=O)C(=O)/C(=C(/O)c2ccc(C)cc2)C1c1ccccc1 (configuration not stated),?,2%,-8%,23%,50µM*
O=C(COC(=O)c1c2ccccc2cc2ccccc12)NCC(F)(F)F,65%[57.1 µM],159%,68%,19%,127%[59 µM]
Cc1ccc(C(=O)N/N=C/C=C/c2ccccc2)o1,-15%,16%,-8%,-20%,?
O=C(Nc1ccc(F)c(F)c1)C(c1ccccc1)N1Cc2ccccc2C1=O (configuration not stated),-21%,31%,-11%,·,4%[59 µM]
CN(C)CCCn1c(SCc2c(Cl)cccc2Cl)nnc1-c1ccncc1,20µM*,?,71µM*,-17%,10µM*
O=C(Nc1nnc(-c2ccc(Cl)cc2)o1)c1nc2ccccc2s1,-28%,28%,-34%,22%,-4%[59 µM]
SMILES,JMJD2A Tudor inh,HP1b binding inh,BAZ2B inh,Sfp inh,G9a block
Cc1ccc(NNC(=O)c2ccno2)cc1C,79µM*,-3%,1%,-17%,6.3µM*
Cc1nnc(SCC(=O)Nc2cccc(Cl)c2)n1CC1CCCO1 (configuration not stated),1%,16%,2%,1%,11%
CCOc1ccc(N2C(=O)CC(NCCc3c[nH]c4ccccc34)C2=O)cc1 (configuration not stated),-30%,23%,-34%,-13%,?
COC(=O)c1cc(OC)c(OC)cc1NC(=O)Cn1nnc(-c2ccccc2Cl)n1,-11%,18%,-3%,-2%,8%[12.7 µM]
CN(C)CCCN(C(=O)c1ccc2c(c1)CCCC2)c1nc2c(F)cccc2s1,45µM*,?,?,40µM*,?
CCOc1ccccc1/C=N/N1CCN(Cc2ccccc2)CC1,56µM*,?,50µM*,-25%,·
C/C(CC1CC2=C(CC1(C)C)C(C)(C)CCC2)=N\NC(N)=S (configuration not stated),-34%,?,-21%,?,32µM*
CC(=O)Nc1ccc(C(=O)Nc2ccc(S(=O)(=O)N3CCOCC3)cc2)cc1,3%,28%,6%,2%,·
C#CCOCCOCCOCCNc1nc(N2CCN(C(=O)C([C@@H](C)O)n3cc([C@@H](N)CCCCN)nn3)CC2)nc(N2CCN(C(=O)[C@H](CCC(=O)O)n3cc([C@@H](N)CCCCN)nn3)CC2)n1 (some centres not stated),?,41%,·,·,·
COc1ccc(C2/C(=C(/O)c3ccc(S(=O)(=O)N4CCOCC4)cc3)C(=O)C(=O)N2CCN2CCOCC2)cc1 (configuration not stated),-11%,-4%,?,9%,50µM*
CC(=O)OCC(=O)NCC(=O)c1c[nH]c2ccccc12,-18%,48%,-17%,8%,0%
Cc1cc2n(n1)SC(Nc1ccc(F)c(Cl)c1)N2 (configuration not stated),?,-28%,-4%,?,1.4µM*
CNC(=S)N/N=C/c1cc(C)ccc1C,-19%,12%,-33%,?,2%
Cc1ccccc1NC(=O)COC(=O)CCc1nc2ccccc2c(=O)[nH]1,-10%,49%,-3%,14%,45µM*
Cc1ccc(NC(=O)/C(C#N)=C/c2cc(C)n(-c3ccc(Br)cc3)c2C)cc1C,-9%,40%,5%,·,1%[59 µM]
Cn1c(CN2CCOCC2)nc2cc(NC(=O)COc3ccccc3)ccc21,56µM*,-19%,-14%,22%,-2%
CCOc1cccc(/C=C/c2ccc3cccc(O)c3n2)c1O,-25%,22%,-25%,79µM*,-14%
COc1ccccc1NC(=O)CN1CCCCC1,-9%,5%,10%,19%,-5%[12.7 µM]
Cc1ccc(-c2nn(-c3cc(Cl)ccc3[N+](=O)[O-])c(=O)c3ccccc23)cc1C,?,?,45µM*,-16%,-5%[0.501 µM]
CN(C)c1ccc(C(=S)N2CCN(c3ccc([N+](=O)[O-])cc3)CC2)cc1,?,?,7%,3.5µM*,2.2µM*
CNC(=O)C(=O)Nc1c(O)c2ccccc2[nH]c1=O,-15%,27%,-12%,22µM*,·
O=C(NNc1ccccc1)c1ccccc1,-2%,41%,·,·,·
CCCCC(=O)NC(c1ccccc1Cl)c1ccc2cccnc2c1O (configuration not stated),-14%,52%,9%,7%,·
